GLS inh: inhibitors of human glutaminase (GLS); O94925; GLS enzymatic activity, qHTS titration; Potency, µM (series often up to 45.5 µM), inactives show at the highest dose activity change, negative = inhibition, usual class: inhibitors; hit rate 0.21% among 410,000; AID 624170; note: % is set by controls: 0 for no effect and ±100 for the full control effect
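Compounds were pin-transferred onto hKGA, after which L-glutamine (1 mM solution) and a detection mix of glutamate oxidase, HRP and Amplex Red were added. Initial and 30 min RT fluorescence reads were collected.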
G9a block: G9a (human) methyltransferase inhibition | Q96KQ7 | G9a H3K9 monomethylation, AlphaScreen, 2 h | Potency, µM (titrated, usually from 102 µM), inactives show top-dose activity, negative = inhibition, usual class: inhibitors | hit rate 8.8% among 350,000 | AID 504332; note: % is set by controls: 0 for no effect and ±100 for the full control effect; nearly all actives have a fitted effect of over 75% in size
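Step 1: enzyme (final 20 nM) with compound, 15 min RT. Step 2: substrate peptide 500 nM and SAM 20 uM, 2 h RT. Step 3: anti-H3K9me1 antibody and AlphaScreen beads, 10 min, then plate read.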
L3MBTL1 block: L3MBTL1 (human) inhibition. Potency, µM (top dose mostly 57.1 µM), for inactives: at the top dose activity, negative = inhibition, usual class: inhibitors. Q9Y468. AlphaScreen L3MBTL1–H3K9me1 peptide binding. hit rate 0.66% among 230,000; note: % is set by controls: 0 for no effect and ±100 for the full control effect; nearly all actives have a fitted effect of over 60% in size
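First, the protein-peptide complex forms for 30 min at room temperature (L3MBTL1 50 nM, biotinylated H3K9me1 peptide 75 nM). Next, compounds are pin-transferred and incubated 30 min. Finally, AlphaScreen beads are added and read after 30 min.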
BAZ2B inh: BAZ2B (human) inhibition. Potency, µM (highest dose often 114 µM), for inactives: at the highest dose activity change, negative = inhibition, most hits filed as inhibitors. hit rate 4.4% among 360,000. AlphaScreen BAZ2B-H3K14Ac peptide displacement. Q9UIF8; note: % is set by controls: 0 for no effect and ±100 for the full control effect; nearly all actives have a fitted effect of over 60% in size
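Complex of BAZ2B and biotin-H3K14Ac (50 nM apiece) forms over 30 min at RT, then faces library compounds up to 110 uM for another 30 min; AlphaScreen beads added, 20 min dark incubation, luminescence read.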
HP1b chromo inh: blocks HP1-beta chromodomain binding to methylated histone tails; Potency, µM (series often up to 114 µM), for inactives: at the highest dose activity change, negative = inhibition, actives largely listed as inhibitors; AlphaScreen HP1-beta / biotin-H3K9me3 peptide binding; hit rate 0.56% among 390,000; P83916; note: nearly all actives have a fitted effect of over 70% in size
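AlphaScreen: HP1-beta (50 nM) preformed 30 min with biotin-H3(1-18)K9me3 peptide (50 nM) in PBS pH 7.4, 0.01% Tween-20. Compound added for 30 min at RT, then streptavidin donor/nickel chelate acceptor beads (10 ug/mL) for 30 min.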
JMJD2A Tudor: JMJD2A Tudor domain (human) inhibition; AlphaScreen JMJD2A-Tudor / H3K4me3 peptide binding; Potency, µM (titrated, usually from 114 µM), inactives show top-dose activity change, negative = inhibition, usual class: inhibitors; hit rate 4.4% among 390,000; AID 504339; note: % is set by controls: 0 for no effect and ±100 for the full control effect; nearly all actives have a fitted effect of over 50% in size
Starred values were filed as active, the others as inactive; ? = inconclusive; / = not tested or not shown; [ ] = remark or other dose. In the library only some 10% were active in any assay of this set; here they are far more common. Calls come from the whole dose curve; as a rule, active = well fitted curve in the direction sought with a large enough effect; inconclusive = small, poorly fitted or top-dose-only effect, or another doubt; inactive = no such curve, though single readings can be large; an effect the other way counts as inactive or inconclusive. Potency is the fitted concentration of half-maximal effect.

SMILES	GLS inh	G9a block	L3MBTL1 block	BAZ2B inh	HP1b chromo inh	JMJD2A Tudor
O=C1NC(c2cccc([N+](=O)[O-])c2)=CCN1c1ccccc1O	21%	19µM*	-13%	-21%	13%[57 µM]	-12%
COc1cccc(CNC(=O)c2cc3c(cc2Cl)N2CCCCCC2=NS3(=O)=O)c1	1%	11µM*	0%	10%	33%	-9%
CC(=O)c1cccc(NS(=O)(=O)c2cc(-c3onc(C)c3C)ccc2C)c1	0%	5%[59 µM]	/	2%	34%	0%
Cc1ccc(-c2ccc(CCC(=O)O)n2-c2cccc(O)c2)cc1	7%	14µM*	/	?	-4%	?
COc1ccc(C2CC(=O)N3CN(C4CCCCC4)CSC3=C2C#N)c(OC)c1 (stereo not given)	11%	2.5µM*	/	/	?	3.5µM*
C=CCN1C(=O)C(CC(=O)Nc2ccc(OCCC)cc2)N(CCCN2CCN(Cc3ccccc3)CC2)C1=S (stereo not given)	0%	?	/	10µM*	-21%	?
CC(C)Oc1ccc(OCCn2c(=S)[nH]c3c(N)ncnc32)cc1	-8%	2.5µM*	/	-34%	?	5.6µM*
CCCCc1ccc(NC(=O)CSc2nnc3[nH]c(=O)cc(C)n23)cc1	1%	-3%[59 µM]	/	2%	45%	-11%
Cc1ccc(S(=O)(=O)N2CCc3ccccc3C2)cc1	-5%	103%	14%	37%	38%	31%
Brc1ccc(-c2ccc(CNCCSc3nnnn3-c3ccccc3)o2)cc1	1%	16µM*	/	20µM*	8%	-35%
CCN1CCN(c2ccc(S(=O)(=O)N3CCCCC3)cc2NC(=O)/C=C/c2ccc(OC(F)F)cc2)CC1	5%	14µM*	-18%	4%	-15%	-34%
O=C(Cc1c[nH]c2ccccc12)N1CCN(S(=O)(=O)c2ccc(Cl)cc2)CC1	0%	14µM*	-11%	-8%	-5%	-27%
S=C(N/N=C1\C2CN3CCN(C2)CC1(c1ccccc1)C3)Nc1ccccc1	21%	20%[59 µM]	-4%	?	-6%	?
Cc1ccc(S(=O)(=O)Nc2cccc3cccnc23)c([N+](=O)[O-])c1	67%	6%	/	45µM*	-7%	?
CC(C)C(=O)NC(c1cccs1)c1cc([N+](=O)[O-])c2cccnc2c1O (stereo not given)	8%	14µM*	10µM*	5µM*	0%	16µM*
O=C(Nc1ccccc1C(=O)OCc1cc(=O)n2c3c(sc2n1)CCCC3)c1cccc(Cl)c1	-11%	10%[59 µM]	/	-1%	4%	-10%
COc1ccc(S(=O)(=O)c2c(Nc3c(C)cccc3C)sc(C(=O)c3ccc4c(c3)OCO4)c2N)cc1	4%	11%[59 µM]	/	-13%	9%[57 µM]	-33%
O=C(Nc1cccc2cccnc12)OCc1ccccc1	/	/	/	/	12%	-27%
COc1cccc(N2CC(C(=O)Nc3nnc(SCc4ccccn4)s3)CC2=O)c1 (stereo not given)	9%	7.9µM*	-5%	?	10%	-24%
COc1ccc(CNC(=O)c2ccc(-c3nc(CSc4ccc(C)cc4)c(C)o3)cc2)c(OC)c1	1%	-38%[59 µM]	/	-14%	27%	-16%
CCOC(=O)c1c(/N=C/N(C)C)sc(/C=N/Nc2ccccc2)c1-c1ccccc1Cl	-5%	40µM*	0%	-7%	11%	?
O=C(Nc1ccccc1F)C(Cc1ccccc1)N1Cc2ccccc2C1=O (stereo not given)	3%	-15%[59 µM]	/	1%	25%	-8%
COc1ccccc1NC(=S)NC(=O)/C=C/c1ccco1	3%	?	-20%	50µM*	-13%	-26%[57.1 µM]
O=[N+]([O-])c1cccc2ccc(/C=C/c3cccc(Br)c3)nc12	-13%	?	?	?	-13%	?
CCCOc1cccc(C(=O)N(Cc2sccc2C)C2CCS(=O)(=O)C2)c1 (stereo not given)	8%	3%[59 µM]	/	-2%	45%	-19%
SMILES	GLS inh	G9a block	L3MBTL1 block	BAZ2B inh	HP1b chromo inh	JMJD2A Tudor
COc1cccc(CNc2ccc(S(N)(=O)=O)cc2)c1OCc1ccccc1F	-1%	19%[59 µM]	-6%	-36%	-2%	-28%
Cc1ccc(Cc2nc3ccccc3[nH]2)cc1	-2%	23%	/	-5%	13%	-7%
COC(=O)c1ccc(N2NC(=O)/C(=C/c3ccc(OC)c(OC)c3)C2=O)cc1	-9%	?	-6%	-3%	6%	-22%
COc1cccc(CNC(=O)CN2C(=O)N(c3c(C)cccc3C)S(=O)(=O)c3ccccc32)c1OC	1%	5%[59 µM]	/	-8%	23%	-12%
CCn1c(COc2ccccc2C)nnc1SCC(=O)N1CCN(c2ccccc2)CC1	47%	10%[12.7 µM]	-5%	-9%	16%	-30%
CC(C)c1ccc(NC(=O)C2CCCN(S(=O)(=O)c3cccc4nsnc34)C2)cc1 (stereo not given)	-14%	1%[59 µM]	/	/	17%	-15%
C[C@H]1C=CC(=O)C[C@H]1c1c(F)cccc1Cl	/	/	/	/	25%	-10%
CCN(CC)CCCC(C)Nc1c2ccc(Cl)cc2nc2ccc(OC)cc12 (stereo not given)	/	8.4µM*	/	-34%	/	/
COc1ccc(N/C(=C(/C(Cl)=C(Cl)Cl)[N+](=O)[O-])n2nnc3ccccc32)cc1	/	11µM*	/	50µM*	/	/
COCCn1c(=S)[nH]c2sc3c(c2c1=O)CCC(C)C3 (stereo not given)	?	20µM*	/	-5%	15%	-22%
c1ccc(-c2sc3ccccc3c2-c2ccc(OCCN3CCOCC3)cc2)cc1	1%	/	0%	/	-5%	?
C=CCn1c(SCC(=O)NCC2CCCO2)nc2scc(-c3ccc(OC)cc3)c2c1=O (stereo not given)	4%	68%	/	7%	1%	-12%
Cc1nc2ccccc2c(C)c1C(=O)c1ccccc1	-16%	50µM*	4%	?	34%	-8%[11.4 µM]
CSc1nncn1/N=C/c1ccc([N+](=O)[O-])cc1	0%	-2%	-1%	-16%	26%	-3%
CC(=O)Nc1nc(C)nc(C)c1C(C)=O	-9%	-26%	4%	11%	64%	-16%[11.4 µM]
O=C(O)c1cnn2c1C(=O)N(Cc1cccs1)CC2	0%	40µM*	/	22µM*	32µM*	?
O=S1(=O)N=C(Oc2ccccc2Br)c2ccccc21	/	/	/	/	/	79µM*
O=C(Nc1ccc2nc3n(c(=O)c2c1)CCCCC3)c1ccccn1	2%	25µM*	8%	-27%	9%	-24%

Assay outcomes: PubChem BioAssay, National Center for Advancing Translational Sciences (NCATS)
